# Reference: ChEMBL document CHEMBL3988442, “University of Dundee, Small-Polar-MMV Screening Library” (2021)
# Molecular target: Shiga toxin 2 (Escherichia coli O157:H7) (UniProt P09385+P09386)
# Experiment: E. coli 0.157:H7 Shiga Toxin SOP - stx2 screening assay
# Assay type: functional
# Design: scale not given: direction of the effect not stated beside the values
# Conditions: 30 µM
row,Structure (SMILES),Percent Effect
1,COc1cccc2c1OCC(C(=O)N1CCN(S(C)(=O)=O)CC1)C2 (stereo not given),14.3%
2,O=C(CCN1CCOC(Cn2cccn2)C1)NC1CCCC1 (stereo not given),-51.9%
3,CCn1cnnc1CNC(=O)NC(C)c1cccs1 (stereo not given),-10.2%
4,CCc1nc(CN2CCCC(NCc3nnc(C4CC4)o3)C2)no1 (stereo not given),17.9%
5,Cc1ccccc1N1CCN(C(=O)c2ccc[nH]2)C(C)C1 (stereo not given),24.5%
6,O=C(NCCC1=CCCCC1)NCc1nnc2n1CCC2,24.3%
7,COc1ccc(CNC2CCN(CCc3ccncc3)CC2)cc1O,-49.6%
8,Cc1nc(C(=O)N2CCc3c(nc(-c4ccncc4)[nH]c3=O)C2)cs1,13.5%
9,Cc1ccc(CN2CCOC3(COCCN(CCN(C)C)C3)C2)o1 (stereo not given),-4.4%
10,Cc1nccn1C1CCCN(C(=O)c2ccc(N3CCCC3)nn2)C1 (stereo not given),17.8%
11,Cn1cc(CN2CCCN(C(=O)c3cc[nH]n3)CC2)cn1,-19.9%
12,CCc1ccc(NC(=O)N2C[C@H]3C[C@H](C(=O)NC)[C@@H](C2)O3)cc1,-5.17%
13,CC(C)CNC(=O)[C@H]1CCS(=O)(=O)[C@@H]2CN(Cc3ccc(Cl)cc3)C[C@H]12,-5.7%
14,Cc1cc(C(=O)N2CCC(c3nccn3CCCN(C)C)CC2)no1,-11.8%
15,CN(c1ccncn1)C1CC2(CCN(C(=O)CCc3cccs3)C2)C1 (stereo not given),-23.3%
16,Cc1[nH]/c(=N\C(=O)c2csc(NC3CC3)n2)sc1C,7.35%
17,CS(=O)(=O)Cc1ccc(CNC(=O)c2cccnc2O)cc1,-14.2%
18,CCc1[nH]ncc1C(=O)N1CCCN(Cc2cnn(C(C)C)c2)CC1,9.14%
19,CC(CCN1CCn2nc(CNC(=O)N(C)C)cc2C1)c1ccccc1 (stereo not given),-1.92%
20,Cc1cc(C)n(CC2CCCN2CC(=O)N(C)Cc2cnn(C)c2)n1 (stereo not given),21.8%

row,Structure (SMILES),Percent Effect
1,Cc1ccc(CC2CCCN2CC(=O)NCc2ccccn2)cc1 (stereo not given),-4.96%
2,COc1ccccc1CC(=O)NS(=O)(=O)c1ccc(C(N)=O)cc1,7.74%
3,O=C(CCc1nc2cccnc2[nH]1)NCc1ccc2c(c1)OCO2,-41.8%
4,CCn1ncnc1C(NC(=O)CC1CCN(C(C)C)CC1)C1CC1 (stereo not given),-13.7%
5,O=C(c1ccn(-c2ccccc2Cl)n1)N1CCSCC1,8.96%
6,Cc1ccccc1-c1noc(CN2CCn3c(nnc3C3CC3)C2)n1,-48.8%
7,O=C(c1ccc[nH]1)N1C[C@H](OCc2cccnc2)[C@H]2COC[C@H]21,-6.45%
8,CC(C)CCN1Cc2c(C(=O)O)ncn2-c2ccccc2S1(=O)=O,-10.7%
9,Cc1ccc(N2CCCc3sc(C(=O)NCc4cccnc4)nc32)nn1,-41.7%
10,COc1c(CNC2CCN(C(=O)C3CC3)CC2)c(C(C)C)nn1C,29.5%
11,O=C(CN1C=Nc2ccccc2S1(=O)=O)NCCc1cccs1,-2.28%
12,Cc1noc(C)c1CN(C)C(=O)NC1CCN(C2CC2)CC1,-7.45%
13,CNC(=O)c1cccc(NC(=O)Cn2nc(-c3cccs3)oc2=O)c1,-55.6%
14,COCCCN(CCOC)C(=O)Nc1ccc(C)cc1C,1.16%
15,O=C(CCc1ccccc1)Nc1ncccc1OC(F)F,-5.61%
16,CN(C)C(=O)c1ccc2c(c1)N(C)C(CC(=O)NC(C)(C)CO)CO2 (stereo not given),-25.6%
17,CN(Cc1ccccc1)CC(O)Cn1cnc2c(cnn2C)c1=O (stereo not given),-8.29%
18,COCCN1CCC(CNC(=O)c2cc(C)cc(C)c2)C1 (stereo not given),-3.77%
19,O=C(NCCNc1ncccn1)C1CCN(C(=O)C2CC2)CC1,14.1%
20,COCc1ncn2c1CN(C(=O)C1CC=CC1)CC2,0.0561%
